Compound activity as filed in PubChem.
MOR-DOR inv ag: inverse agonist of human OPRM1-OPRD1 heterodimerization | 340,000 tested, 0.21% active | P35372+P41143 | cell-based MOR-DOR heterodimer luminescence, inverse agonism | inhibition, % at 9.3 µM; in the data active means inhibition above about 22%, passing the limit was not always enough;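 further: 0% = cells with DMSO and 100% = wells without cells with DMSO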
Target sequence (P35372 whole entry, looked up): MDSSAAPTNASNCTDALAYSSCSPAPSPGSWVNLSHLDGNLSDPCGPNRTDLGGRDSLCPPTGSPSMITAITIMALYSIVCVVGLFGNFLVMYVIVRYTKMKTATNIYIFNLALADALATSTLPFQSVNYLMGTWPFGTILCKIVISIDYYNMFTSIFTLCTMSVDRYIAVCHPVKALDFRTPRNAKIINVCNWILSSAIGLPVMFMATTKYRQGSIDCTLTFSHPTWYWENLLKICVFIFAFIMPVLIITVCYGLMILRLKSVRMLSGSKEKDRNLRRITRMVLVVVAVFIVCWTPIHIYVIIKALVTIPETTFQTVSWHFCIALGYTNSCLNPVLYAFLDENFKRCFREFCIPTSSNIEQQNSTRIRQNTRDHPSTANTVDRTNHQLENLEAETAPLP
Target sequence (P41143 whole entry, looked up): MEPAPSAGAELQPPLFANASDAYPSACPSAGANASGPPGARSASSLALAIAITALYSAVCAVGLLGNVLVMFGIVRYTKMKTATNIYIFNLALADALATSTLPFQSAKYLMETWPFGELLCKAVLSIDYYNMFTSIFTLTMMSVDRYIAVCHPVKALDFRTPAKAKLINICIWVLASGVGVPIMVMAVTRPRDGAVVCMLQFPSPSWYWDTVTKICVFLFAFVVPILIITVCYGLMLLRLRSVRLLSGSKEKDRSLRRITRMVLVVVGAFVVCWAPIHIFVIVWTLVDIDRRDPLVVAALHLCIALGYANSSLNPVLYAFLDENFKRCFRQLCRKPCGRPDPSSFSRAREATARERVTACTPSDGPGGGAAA
HTR5A inv ctr: HTR5A inverse agonism, opioid heterodimer counter-screen. P47898. HTR5A cell line, luminescence. inhibition, % at 9.3 µM. 340,000 tested, 0.083% active. AID 504634; in the data active means inhibition mostly above about 23%, no sharp cut-off; inactive means mostly below about 18%;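 further: 0% = cells with DMSO and 100% = no-cell wells with DMSO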
MOR-DOR ag-1: OPRM1-OPRD1 heterodimerization agonism; P35372+P41143; cells, luminescence; activation, % at 9.3 µM; 340,000 tested, 0.3% active;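 further: 0% = vehicle-treated cells and 100% = reference agonist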
HTR5A ag: counter-screen for OPRM1-OPRD1 agonists: human HTR5A agonism; HTR5A agonist assay, luminescence, cell-based; activation, % at 9.3 µM; 340,000 tested, 0.61% active; AID 504692; in the data active means activation mostly above about 9.5%, no sharp cut-off; inactive means mostly below about 7.6%;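 further: 0% = cells with vehicle only and 100% = reference agonist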
MOR-DOR ag-2: counter-screen for HTR5A agonists: OPRM1-OPRD1 heterodimerization agonism; U2OS counter-screen cells, complementation luminescence, 3 h; activation, % at 9.3 µM; AID 504913; 800 tested, 13% active; shares compounds with HTR5A ag
HTR5A ag conf: confirmation of human HTR5A agonists; 800 tested, 17% active; HTR5A agonist cell assay, luminescence; shares compounds with HTR5A ag; activation, % at 9.3 µM; in the data active means activation above about 17%;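 further: 0% = cells with vehicle only and 100% = full reference agonist response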
The depositor's hits bear a star; ! = a repeat was not active. Compounds with a hit are over-represented: about 1.1% of the library has one in this group of screens. Unless noted, no stated cut-off is given here; in the data, active means activation above about 18%; inactive means the rest.

Screening COc1ccc(CC(=O)c2cc(OC)c(OC)cc2CC(=O)O)cc1OC returned MOR-DOR inv ag 20.3, HTR5A inv ctr -1.7, MOR-DOR ag-1 -4.2 and HTR5A ag 0.7.
For CNC(=O)c1nnc(Cc2ccc(F)cc2)o1 the results were MOR-DOR inv ag -2.5, HTR5A inv ctr -18.0, MOR-DOR ag-1 0.4 and HTR5A ag 6.2.
`CCc1nc2oc3ccccc3c(=O)c2c(=O)n1CCOC` gave MOR-DOR inv ag 0.7, HTR5A inv ctr -22.1, MOR-DOR ag-1 -0.1 and HTR5A ag 2.7.
Screening COCC(C)n1c(SCC(=O)NCCC2=CCCCC2)nc2ccccc2c1=O (stereo not drawn) returned MOR-DOR inv ag -2.6, HTR5A inv ctr 8.2, MOR-DOR ag-1 0.5 and HTR5A ag 2.7.
Cn1c(NC(=O)Cc2cccs2)cc(=O)n(C)c1=O was read as MOR-DOR inv ag 10.9, HTR5A inv ctr -53.3, MOR-DOR ag-1 -2.1, HTR5A ag 19.0*, MOR-DOR ag-2 0.6 and HTR5A ag conf -0.2.
COc1ccc(C(=O)CC(=O)c2ccc(C(C)(C)C)cc2)cc1 was read as MOR-DOR inv ag -3.1, HTR5A inv ctr -2.6, MOR-DOR ag-1 0.6 and HTR5A ag 2.4.
For CCN1CCN(C(=O)/C=C/c2ccc(C(C)C)cc2)CC1 the results were MOR-DOR inv ag 8.3, HTR5A inv ctr 3.7, MOR-DOR ag-1 -1.6 and HTR5A ag 0.8.
`O[C@@H]1C2CCCC1[C@]1(O)CCCCC1C2` (stereo partly drawn) gave MOR-DOR inv ag 16.1, HTR5A inv ctr -46.9, MOR-DOR ag-1 -3.8, HTR5A ag 18.7*, MOR-DOR ag-2 1.0 and HTR5A ag conf 1.7.
For Cc1ccc(-n2c(-c3ccccc3)c[nH]c2=S)cc1 the results were MOR-DOR inv ag 0.0, HTR5A inv ctr 7.7, MOR-DOR ag-1 0.0 and HTR5A ag 1.0.
Screening CC(C(=O)NC1C=CS(=O)(=O)C1)N1C(=O)/C(=C/c2cccc(Cl)c2)SC1=S (stereo not drawn) returned MOR-DOR inv ag 0.6, HTR5A inv ctr -17.4, MOR-DOR ag-1 -0.1, HTR5A ag 14.7*, MOR-DOR ag-2 38.3* and HTR5A ag conf 1.9.
Screening C/C(=N\NC(=O)c1ccccc1O)c1ccc(Br)s1 returned MOR-DOR inv ag 19.9, HTR5A inv ctr -54.0, MOR-DOR ag-1 -3.8, HTR5A ag 14.8*, MOR-DOR ag-2 0.2 and HTR5A ag conf 27.9*.
For O=C(c1ccc(Cn2c(=S)[nH]c3ccccc3c2=O)cc1)N1CCN(c2ccccn2)CC1 the results were MOR-DOR inv ag -14.8, HTR5A inv ctr -43.4, MOR-DOR ag-1 3.0, HTR5A ag 15.7*, MOR-DOR ag-2 0.2 and HTR5A ag conf -3.0.
For O=C(O/N=C1/CCSc2ccccc21)c1ccccc1 the results were MOR-DOR inv ag -5.8, HTR5A inv ctr -63.6, MOR-DOR ag-1 1.1, HTR5A ag 22.6*, MOR-DOR ag-2 4.5 and HTR5A ag conf 9.8.
`Cc1ccc(N2CC(C(=O)OCC(=O)c3ccc(F)cc3)CC2=O)cc1` (stereo not drawn) gave MOR-DOR inv ag 3.3, HTR5A inv ctr 7.7, MOR-DOR ag-1 -0.4 and HTR5A ag -2.9.
For C/C(=N/NS(=O)(=O)c1ccc(Cl)cc1)c1ccc2c(c1)OCO2 the results were MOR-DOR inv ag 17.0, HTR5A inv ctr -7.0, MOR-DOR ag-1 -3.4, HTR5A ag 15.1*, MOR-DOR ag-2 3.5 and HTR5A ag conf -1.1.
`Cc1ccc(N(C(=O)Cc2cccs2)C(C(=O)NC2CCCCC2)c2ccccn2)cc1C` (stereo not drawn) gave MOR-DOR inv ag -19.1, HTR5A inv ctr 3.0, MOR-DOR ag-1 4.0, HTR5A ag 15.4*, MOR-DOR ag-2 30.4* and HTR5A ag conf 18.6*.
`C#CCNC(=O)C1=C[C@@H](c2cn(C(C)=O)c3ccccc23)C[C@@H](OCCCCO)O1` gave MOR-DOR inv ag 12.6, HTR5A inv ctr 12.2, MOR-DOR ag-1 -2.3 and HTR5A ag -4.8.
For CSc1ncc(CN2CCN(C3CCCC3)C(CCO)C2)cn1 (stereo not drawn) the results were MOR-DOR inv ag 11.4, HTR5A inv ctr -6.3, MOR-DOR ag-1 -2.3 and HTR5A ag 1.3.
For O=C(CNCc1ccccc1)Nc1cccc(Cl)c1Cl the results were MOR-DOR inv ag -12.1, HTR5A inv ctr -12.6, MOR-DOR ag-1 2.7 and HTR5A ag 3.4.
CCc1cc2ccccc2nc1SCC(=O)Nc1cc(C)on1 was read as MOR-DOR inv ag -15.3, HTR5A inv ctr -13.8, MOR-DOR ag-1 3.5, HTR5A ag 25.8*, MOR-DOR ag-2 2.5 and HTR5A ag conf 4.1.
Screening Cn1c(=O)cc(SCC(=O)N2CCN(Cc3ccc4c(c3)OCO4)CC2)c2ccccc21 returned MOR-DOR inv ag 16.5, HTR5A inv ctr 2.9, MOR-DOR ag-1 -3.2, HTR5A ag 18.1*, MOR-DOR ag-2 1.8 and HTR5A ag conf -2.5.
Screening COc1ccc(NC(=O)CN(C)C(=O)/C=C/c2ccc(OCc3ccccc3)cc2)cc1 returned MOR-DOR inv ag -83.0, HTR5A inv ctr -51.0, MOR-DOR ag-1 10.1, HTR5A ag 23.9*, MOR-DOR ag-2 2.2 and HTR5A ag conf 1.2.
For Cc1cc(C(=O)COC(=O)c2ccc(O)cc2O)c(C)n1-c1ccc(OC(F)F)cc1 the results were MOR-DOR inv ag -50.2, HTR5A inv ctr -11.6, MOR-DOR ag-1 7.9, HTR5A ag 26.8*, MOR-DOR ag-2 1.4 and HTR5A ag conf 24.8*.
N=C1S/C(=C\c2ccc(O)cc2)C(=O)N1c1ccc(F)cc1 was read as MOR-DOR inv ag -40.5, HTR5A inv ctr -42.6, MOR-DOR ag-1 7.7, HTR5A ag 15.2*, MOR-DOR ag-2 7.4 and HTR5A ag conf 10.2.
`CC[n+]1ccc2cc(OC)c(OC)cc2c1Cc1ccc(OC)c(OC)c1` gave MOR-DOR inv ag 8.4, HTR5A inv ctr 6.0, MOR-DOR ag-1 -1.6 and HTR5A ag -2.2.
O=C1c2ccccc2C(=O)N1CCOc1ccccc1Cl was read as MOR-DOR inv ag 11.6, HTR5A inv ctr -4.9, MOR-DOR ag-1 -2.2 and HTR5A ag -2.0.
Screening Cc1ccc(CN2C(=O)C(CC(C)C)Nc3ncnc(N4CCN(c5ccccc5)CC4)c32)cc1 (stereo not drawn) returned MOR-DOR inv ag 7.6, HTR5A inv ctr 9.1, MOR-DOR ag-1 -1.3 and HTR5A ag 4.7.
Screening O=C(C1=COCCO1)N1CCN(c2nc3ccc([N+](=O)[O-])cc3s2)CC1 returned MOR-DOR inv ag 7.1, HTR5A inv ctr -49.0, MOR-DOR ag-1 -1.1, HTR5A ag 16.2*, MOR-DOR ag-2 82.8* and HTR5A ag conf 5.8.
COc1ccc(Cl)cc1S(=O)(=O)N1CCCC1=O was read as MOR-DOR inv ag 10.4, HTR5A inv ctr 5.5, MOR-DOR ag-1 -1.9 and HTR5A ag -2.1.
For NC(=O)c1ccc(SCC(=O)NC2CCCCC2)c([N+](=O)[O-])c1 the results were MOR-DOR inv ag -14.4, HTR5A inv ctr 7.8, MOR-DOR ag-1 3.0, HTR5A ag 14.5*, MOR-DOR ag-2 2.2 and HTR5A ag conf 1.4.
For O=C(CSC1=NCCN1)Nc1cccc(C(F)(F)F)c1 the results were MOR-DOR inv ag 7.6, HTR5A inv ctr -57.0, MOR-DOR ag-1 -1.7, HTR5A ag 22.9*, MOR-DOR ag-2 23.5* and HTR5A ag conf 5.1.
